According to the supplement of paper PMC13380429:

Legend:
[1] = system: Vero E6 infected with SARS-CoV-2; test: morphology score (similarity to uninfected cells); higher = more like uninfected cells; settings: 24 h
[2] = system: Vero E6 infected with SARS-CoV-2; test: SARS-CoV-2 infection rate relative to infected DMSO; higher = more infection, active = 60 or less; settings: 24 h

Compound | morphology score [1] | SARS-CoV-2 infection rate [2]
N#Cc1c(N(CC(=O)O)CC(=O)O)sc(C(=O)O)c1CC(=O)O [Strontium Ranelate] (10 µM) | -0.000723 | 107% (inactive)
CCOC(=O)n1ccn(C)c1=S [carbimazole] (10 µM) | 0.159 | 99% (inactive)
Cc1ccccc1N1CCN(S(=O)(=O)C[C@]23CC[C@H](C[C@@H]2NC(=O)[C@@H](N)CCS(C)(=O)=O)C3(C)C)CC1 (10 µM) | 0.049 | 95% (inactive)
CCN(CC)CCO[C@H]1CC[C@@]2(C)C(=CC[C@@H]3[C@@H]2CC[C@]2(C)C(=O)CC[C@@H]32)C1 (0.833333 µM) | 0.234 | 84% (inactive)
CC1(C)CN(C(=O)c2ccc(-c3cccc4nc(NC(=O)C5CC5)nn34)cc2)C1 [solcitinib] (10 µM) | 0.0939 | 110% (inactive)
NC1=NC(=O)N([C@H]2C[C@H](O)[C@@H](CO)O2)CN1 (10 µM) | 0.0264 | 106% (inactive)
Fc1ccc(CN2CCC(Nc3ccc(C(F)(F)F)nn3)CC2)cc1F (10 µM) | -0.198 | 110% (inactive)
CC(=O)Nc1c(I)c(C(=O)O)c(I)c(N(C)C(C)=O)c1I [metrizoic-acid] (10 µM) | 0.0802 | 108% (inactive)
CCCCC/C=C\C/C=C\C/C=C\C/C=C\CCCC(=O)Nc1ccc(O)cc1 (10 µM) | 0.0145 | 106% (inactive)
O=c1c(O)c(-c2ccc(O)cc2O)oc2cc(O)cc(O)c12 [morin] (10 µM) | 0.0742 | 108% (inactive)
CCCCc1ncc(/C=C(\Cc2cccs2)C(=O)O)n1Cc1ccc(C(=O)O)cc1 [eprosartan] (10 µM) | 0.0906 | 106% (inactive)
CC(C)[C@](O)(c1ccc2cc(OC(F)F)c(OC(F)F)cc2c1)c1c[nH]nn1 (10 µM) | 0.165 | 102% (inactive)
CCCc1c(OCCCCc2nnn[nH]2)ccc(C(C)=O)c1O [tomelukast] (10 µM) | -0.0661 | 110% (inactive)
COC(=O)/C=C/C(=O)N[C@@H]1CC[C@@]2(O)[C@H]3Cc4ccc(O)c5c4[C@@]2(CCN3CC2CC2)[C@H]1O5 [beta-funaltrexamine] (10 µM) | 0.0225 | 99% (inactive)
CC1CS(=O)(=O)CCN1/N=C/c1ccc([N+](=O)[O-])o1 (stereo unspecified) [nifurtimox] (10 µM) | 0.0407 | 102% (inactive)
Cc1cc(C(C)(C)C)cc(C)c1CC1=NCCN1 [xylometazoline] (10 µM) | -0.0246 | 106% (inactive)
COc1nc(C)nc(Cl)c1NC1=NCCN1 [moxonidine] (10 µM) | 0.0753 | 102% (inactive)
Cc1cc(C(=O)N2Cc3cnn(C)c3Nc3ccccc32)ccc1CNC(=O)N1CCC[C@H]1C(=S)N1CCCN(C)CC1 (10 µM) | 0.0545 | 110% (inactive)
CCc1cncnc1N1CCN(Cc2nc3cc(C(F)(F)F)ccc3[nH]2)CC1 (10 µM) | -0.441 | 116% (inactive)
CN(C)C(=N)NCCC[C@H](N)C(=O)O [asymmetrical-dimethylarginine] (10 µM) | 0.217 | 95.5% (inactive)
Cc1nnc(NS(=O)(=O)c2ccc(N)cc2)s1 [sulfamethizole] (10 µM) | 0.0585 | 108% (inactive)
O=C(O)Cc1cccc2c(=O)cc(-c3ccccc3)oc12 [mitoflaxone] (10 µM) | 0.0177 | 106% (inactive)
CCCCCCCCC(=O)N[C@H](CN1CCCC1)[C@H](O)c1ccc2c(c1)OCCO2 (10 µM) | 0.393 | 71.5% (inactive)
COc1ccc2[nH]c([S@@+]([O-])Cc3ncc(C)c(OC)c3C)nc2c1 [esomeprazole] (10 µM) | -0.181 | 110% (inactive)
CCCOC(=O)c1ccccc1 [propyl-benzoate] (10 µM) | 0.105 | 90% (inactive)
CC(=O)OC/C=C(C)/C=C/C=C(C)/C=C/C1=C(C)CCCC1(C)C [retinyl-acetate] (10 µM) | -0.227 | 113% (inactive)
N#C[C@H](O[C@@H]1O[C@H](CO[C@@H]2O[C@H](CO)[C@@H](O)[C@H](O)[C@H]2O)[C@@H](O)[C@H](O)[C@H]1O)c1ccccc1 [amygdalin] (10 µM) | 0.155 | 106% (inactive)
CC(C)[C@@H](C)/C=C/[C@@H](C)[C@H]1CC[C@H]2C3=CC=C4C[C@@H](O)CC[C@]4(C)[C@H]3CC[C@]12C [ergosterol] (10 µM) | 0.0665 | 104% (inactive)
